# NadD block = blocks S. aureus nicotinate mononucleotide adenylyltransferase; purified NadD enzyme, colorimetric absorbance read-out; hit rate 0.78% among 360,000; inhibition, % at 20 µM; AID 602399; in the data active means inhibition above about 26%
# MPTP block = permeability transition pore inhibition; isolated mouse mitochondria, Ca2+ swelling absorbance, 30 min; inhibition, % at 10 µM; hit rate 1.4% among 360,000; AID 602449;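 active means inhibition of 50% or more, scaled per plate between neutral and stimulator controls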;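 further: 0% = DMSO wells given calcium and 100% = 1 mM EGTA wells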
# aDG glyco up = alpha-DG glycosylation activation. Pro5-aDG cells, alpha-DG glycosylation AlphaScreen (IIH6); 0% Pro5, 100% B10-LARGE cell signal. activation, % at 10 µM. hit rate 0.22% among 360,000. AID 624168;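 active means activation of at least 8% versus controls, or a plate z-score of at least 8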;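 further: Pro5 are CHO cells carrying HIG-tagged alpha-DG that lacks glycosylation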
# H9c2 TAG inh = inhibitors of triacylglycerol accumulation | H9c2 cells, Nile Red lipid (TAG) fluorescence; cells loaded with 200 µM oleic acid | inhibition, % at 12.5 µM | hit rate 0.66% among 230,000;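 active means pattern-corrected inhibition of lipid staining of at least 50% with the nuclear-stain viability signal not falling by more than 50%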;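 further: 0% = DMSO wells and 100% = triacsin C control wells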
# MPTP counter = Rhodamine 123 counter-screen of mitochondrial pore hits. hit rate 78% among 5,000. shares compounds with MPTP block. inhibition, % at 10 µM. isolated mitochondria, membrane potential, Rhodamine 123 fluorescence; in the data active means inhibition above about 22%;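 further: 0% = DMSO vehicle and 100% = positive control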
# MPTP abs DR = dose response confirmation of mitochondrial permeability transition pore inhibitors | IC50, µM | hit rate 58% among 780 | isolated mitochondria swelling, absorbance | AID 651561 | shares compounds with MPTP block; in the data active means IC50 below about 20 µM
# MPTP counter DR = MPTP inhibitor counter-screen activity, dose response. shares compounds with MPTP block. isolated mitochondria counterscreen, fluorescence read-out. IC50, µM. hit rate 49% among 780. AID 651564; in the data active means IC50 below about 80 µM
# An asterisk follows results filed as active; i = inactive; . = no result given; + = active, no number. The list is not random: actives were taken first. Their share in the collection is about 2.7%.
SMILES,NadD block,MPTP block,aDG glyco up,H9c2 TAG inh,MPTP counter,others
O=C(Nc1ccccc1)Nc1cc([N+](=O)[O-])ccc1F,-6,63*,0,.,91*,
Cc1cc(/C=N/n2cnnc2)c(C)n1-c1ccc(OCc2ccccc2F)cc1,2,98*,5.9*,.,96*,
CC1=NN(c2ccccc2)C(=O)/C1=C\C=C\c1ccccc1,-11,0,0,-15,.,
Cc1sc2ncnc(N3CCC(C(=O)Nc4cc(C(F)(F)F)ccc4OCC(F)(F)F)CC3)c2c1C,6,0,1,-2,.,
Cc1ccccc1OCCCCc1c(C)n[nH]c1C,-7,101*,3,.,98*,
CCCCc1ccc(NC(=S)Nc2ccc(Cl)c(S(=O)(=O)N(C)C)c2)cc1,3,97*,0,-27,76*,
CCCN1C(=O)/C(=C/c2ccc(C)o2)SC1=Nc1ccc(OC)cc1,12,64*,0,.,-3,MPTP abs DR=i;MPTP counter DR=>80
CC1(C(=O)NS(=O)(=O)c2cccs2)CCN1C(=O)C1CCCCC1 (configuration not stated),0,0,1,12,.,
Nc1cc(=O)nc(SCC(=O)N(C2CCCCC2)C2CCCCC2)n1-c1ccccc1,12,64*,0,.,-12,MPTP abs DR=>100;MPTP counter DR=>80
Cn1c(N)c(C(=O)CSc2n[nH]c(-c3ccccc3)n2)c(=O)n(C)c1=O,2,0,0,-11,.,
COc1ccc(NC(=O)C2Cc3c(-c4ccc(NC(C)=O)cc4)ccnc3O2)cc1OC (configuration not stated),-3,0,0,-2,.,
Cc1ccc(-c2cc3nc(C)cc(C)n3n2)cc1,-2,2,0,2,.,
Cc1ccc(NC(=O)c2cc3ccccc3oc2=N)cc1,1,1,0,.,.,
CC(C)(C)C1(C)OC(=O)C(=Cc2ccc(OCC(=O)Nc3ccccc3)cc2)C(=O)O1 (configuration not stated),14,67*,0,.,-3,
O=C1c2c(-c3ccc(Br)cc3)noc2CCN1Cc1cn(C2CCCC2)nn1,.,6,0,.,.,
Cc1ccccc1S(=O)(=O)N1C[C@H]2CON(C)[C@H]2C[C@H]1c1cccc(-c2ccccc2)c1,1,-1,0,-11,.,
CN1CCC(CNC(=O)Nc2csc3ccccc23)CC1,5,1,0,0,.,
S=C(Nc1ccc(Nc2ccccc2)cc1)NC1CCCCCC1,15,63*,2,-14,66*,
CC(C)c1ccc(-c2cc(C(=O)N3N=C(C(F)F)CC3(O)C(F)F)c3ccccc3n2)cc1 (configuration not stated),6,77*,1,.,97*,
COc1ccc(CCNc2nc(C)nc3c2oc2ccccc23)cc1OC,-5,71*,6,-30,91*,
C=CCNCCOCCOc1ccc(Cl)cc1C(C)(C)C,-5,92*,0,.,-9,MPTP abs DR=11*;MPTP counter DR=>80
CCN(CC)C(=O)CSc1nc2ccccc2c(=O)[nH]1,-2,66*,0,-12,-1,MPTP abs DR=>100;MPTP counter DR=>80
O=C(Nn1c(SCc2cccc([N+](=O)[O-])c2)nc2ccccc2c1=O)c1ccccc1,10,2,0,.,.,
COCC(C)n1c(SCC(=O)NC(=O)NC2CCCC2)nc2ccccc2c1=O (configuration not stated),-9,0,0,19,.,
Cc1cc(C)c2c(n1)sc1c(O)cc(=O)[nH]c12,0,-2,0,22,.,
SMILES,NadD block,MPTP block,aDG glyco up,H9c2 TAG inh,MPTP counter,others
Cc1ccc(-c2cc(C(=O)NCc3ccc4c(c3)OCO4)[nH]n2)c(O)c1C,-1,61*,0,.,71*,
CCCCCCCCCn1c2c(c(=N)c3c1CCC3)CCC2,1,84*,0,-53,92*,
O=C1c2cc(Cl)ccc2OC2(CCNCC2)C12CC(c1ccc(Cl)cc1)=NO2 (configuration not stated),-1,6,0,-6,.,
COc1ccc(NC2CCCN(C(=O)CCC(=O)c3ccc(F)cc3)C2)cc1 (configuration not stated),-1,0,0,-2,.,
O=C(NC1CCC(O)CC1)c1cccnc1Sc1ccccc1Cl (configuration not stated),-5,-1,0,-4,.,
Cc1ccc(-c2nc3ccc([N+](=O)[O-])cc3[nH]2)cc1,-9,76*,0,-12,82*,
O=C(O)Cc1sc(NC2CCCCC2)nc1-c1ccc(Cl)cc1,4,0,0,.,.,
CSc1ccc(CN2C(=O)C(F)(F)Oc3c(C(C)=O)cccc32)cc1,0,74*,1,-6,75*,
CCOC(=O)c1ccc(NC(=O)Nc2ccon2)cc1,-5,50*,0,39,65*,
Cc1ccc(S(=O)(=O)N2CC3(O)CN(C(=O)OC(C)C)N(C(=O)OC(C)C)CC3(OC(=O)NCc3ccccc3F)C2)cc1 (configuration not stated),-7,1,0,8,.,
CC(=O)c1cccc(NS(=O)(=O)c2ccc(N/C=C/C(=O)c3ccc(F)cc3)cc2)c1,8,108*,4,.,94*,
S=C(Nc1cccc(Cl)c1)NC1CCCCC1,-8,99*,0,-13,108*,
CCN(C[C@H]1N[C@@](CC)(C(=O)OC)[C@H]2C(=O)N(C)C(=O)[C@@H]12)S(=O)(=O)c1ccc(OC)cc1,4,4,0,-2,.,
O=C(/C=C/c1ccccc1)NC(NC(=S)Nc1cc(Cl)ccc1Cl)C(Cl)(Cl)Cl (configuration not stated),0,97*,0,.,74*,
COc1cc(N(C)C)ccc1C=c1c2ccccc2n2c1cc(-c1ccccc1)[n+]2C,13,56*,-1,112,77*,
c1ccc(CNc2ncnc3scc(-c4cccs4)c23)nc1,-6,72*,1,-14,57*,
O=C(Nc1ccc(C(F)(F)F)cc1)N1CCN(c2ccnc3cc(Cl)ccc23)CC1,14,79*,2,-7,81*,
Cc1ccc(C23CC4CC(CC(CN)(C4)C2)C3)cc1,-7,80*,9.5*,42,-15,MPTP abs DR=5*;MPTP counter DR=75*
O=C(c1ccccc1)c1ccc(OCCOCCN2CCN(Cc3ccccc3)CC2)cc1,-8,84*,0,-7,10,MPTP abs DR=18*;MPTP counter DR=27*
Cc1ccc2nc(C(C)(C)C)c(Cc3cccc(Cl)c3)n2c1,-2,-2,0,.,.,
CNC(=S)N1N=C(c2ccc(C)cc2)CC1c1cc(OC)ccc1OC (configuration not stated),-2,-2,-1,-12,.,
Cc1cc(C)cc(C(=O)N(NC(=O)Nc2ccc(Cl)cc2)C(C)(C)C)c1,1,97*,1,29,98*,

# Screens from PubChem BioAssay.
